The results in this text go back to publication PMC3218832.

Among the targets are RELARELA (p65 homodimer) (Homo sapiens, UniProt Q04206 1-307); p50p50 homodimer (Homo sapiens, UniProt P19838 7-356); RELB subunit;p50 subunit (Homo sapiens;Homo sapiens, UniProt Q01201;P19838 120-401;7-356).
Holding throughout (experiment): protein binding microarray; high values mean tight binding
What all share (details): dsDNA, one strand shown

For another experiment, the target named is T1, p52p52 homodimer (Homo sapiens, UniProt Q00653 4-332).
T1 sequence: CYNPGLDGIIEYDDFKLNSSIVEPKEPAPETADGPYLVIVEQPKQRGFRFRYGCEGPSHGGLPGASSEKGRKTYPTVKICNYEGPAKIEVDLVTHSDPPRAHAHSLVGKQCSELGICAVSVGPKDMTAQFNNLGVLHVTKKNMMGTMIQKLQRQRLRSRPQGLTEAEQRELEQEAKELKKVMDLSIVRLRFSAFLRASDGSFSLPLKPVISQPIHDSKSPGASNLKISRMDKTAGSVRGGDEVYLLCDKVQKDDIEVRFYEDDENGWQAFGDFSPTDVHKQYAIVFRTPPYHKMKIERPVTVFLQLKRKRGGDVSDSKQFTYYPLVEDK

Experiment [1] concerns the target RELA (p65) subunit of heterodimer;p50 subunit (Homo sapiens;Homo sapiens, UniProt Q04206;P19838 1-307;7-356).
Experiment [2] concerns the target RELA (p65) subunit of heterodimer;p52 subunit (Homo sapiens;Homo sapiens, UniProt Q04206;Q00653 1-307;4-332).
The target of another experiment is T2, RELB subunit;p52 subunit (Homo sapiens;Homo sapiens, UniProt Q01201;Q00653 120-401;4-332).
T2 sequence 1: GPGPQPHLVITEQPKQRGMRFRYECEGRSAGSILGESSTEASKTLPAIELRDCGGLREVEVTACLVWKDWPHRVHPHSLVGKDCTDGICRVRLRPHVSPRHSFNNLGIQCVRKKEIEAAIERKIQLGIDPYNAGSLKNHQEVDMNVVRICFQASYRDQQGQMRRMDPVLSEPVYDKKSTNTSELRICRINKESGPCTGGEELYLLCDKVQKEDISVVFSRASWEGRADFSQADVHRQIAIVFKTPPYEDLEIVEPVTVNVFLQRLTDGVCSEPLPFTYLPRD
T2 sequence 2: T1 sequence

Experiment [3] has as its target C-Rel subunit;p50 subunit (Homo sapiens;Homo sapiens, UniProt Q04864;P19838 1-285;7-356).
Experiment [4] deals with T3, C-Rel subunit;p52 subunit (Homo sapiens;Homo sapiens, UniProt Q04864;Q00653 1-285;4-332).
T3 sequence 1: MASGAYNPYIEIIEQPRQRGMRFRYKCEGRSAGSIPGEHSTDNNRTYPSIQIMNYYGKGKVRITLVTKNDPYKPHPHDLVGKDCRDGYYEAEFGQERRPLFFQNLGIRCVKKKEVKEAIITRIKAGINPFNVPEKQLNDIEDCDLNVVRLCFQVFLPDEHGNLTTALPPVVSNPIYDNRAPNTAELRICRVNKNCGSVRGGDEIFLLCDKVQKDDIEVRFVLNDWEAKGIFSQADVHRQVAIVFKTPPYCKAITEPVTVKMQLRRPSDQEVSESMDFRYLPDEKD
T3 sequence 2: T1 sequence

Chain of RELA (p65) subunit of heterodimer;p50 subunit (Q04206 1-307, chain 1 of 2): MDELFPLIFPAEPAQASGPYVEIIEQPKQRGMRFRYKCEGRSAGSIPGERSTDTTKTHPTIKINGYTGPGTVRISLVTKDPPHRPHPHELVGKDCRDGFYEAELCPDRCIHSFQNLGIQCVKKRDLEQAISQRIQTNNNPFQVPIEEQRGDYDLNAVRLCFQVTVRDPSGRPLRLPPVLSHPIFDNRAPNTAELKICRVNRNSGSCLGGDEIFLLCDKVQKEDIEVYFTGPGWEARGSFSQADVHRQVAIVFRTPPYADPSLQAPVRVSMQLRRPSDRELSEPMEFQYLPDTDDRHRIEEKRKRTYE
Chain of RELA (p65) subunit of heterodimer;p50 subunit (P19838 7-356, chain 2 of 2): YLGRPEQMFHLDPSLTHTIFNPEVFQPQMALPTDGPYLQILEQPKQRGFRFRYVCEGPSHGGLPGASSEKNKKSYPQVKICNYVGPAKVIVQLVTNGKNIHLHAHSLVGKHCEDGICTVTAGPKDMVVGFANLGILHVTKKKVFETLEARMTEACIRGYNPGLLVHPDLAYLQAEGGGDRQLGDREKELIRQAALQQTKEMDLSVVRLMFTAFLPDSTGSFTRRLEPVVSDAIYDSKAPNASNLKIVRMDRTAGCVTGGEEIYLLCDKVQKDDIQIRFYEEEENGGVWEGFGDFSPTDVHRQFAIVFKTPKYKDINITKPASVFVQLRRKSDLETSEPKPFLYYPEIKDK
Chain of RELARELA (p65 homodimer) (Q04206 1-307): as the sequence (Q04206 1-307, chain 1 of 2) above
Chain of p50p50 homodimer (P19838 7-356): as the sequence (P19838 7-356, chain 2 of 2) above

Turning to GGGTTCGTCCC, the binding signal with RELARELA (p65 homodimer) amounted to 0.22 z-score; with p50p50 homodimer it was 0.238 z-score; with p52p52 homodimer, 1.59 z-score; in experiment [1] it was 0.186 z-score; in experiment [2] it was 1.09 z-score; with RELB subunit;p50 subunit, 0.251 z-score. In addition, the binding signal amounted to 0.438 z-score with RELB subunit;p52 subunit, 0.489 z-score in [3] and 0.747 z-score in experiment [4].

Turning to CAAAAGTTCCC, the binding signal in the experiment with RELARELA (p65 homodimer) amounted to 1.7 z-score; with p50p50 homodimer, 0.79 z-score; with p52p52 homodimer, 0.496 z-score; in experiment [1], 0.839 z-score; in experiment [2], 0.661 z-score; with RELB subunit;p50 subunit, 0.674 z-score. The binding signal was found to be 0.512 z-score with RELB subunit;p52 subunit, 0.746 z-score in [3] and 0.598 z-score in experiment [4].

For the sequence CAGGACACCCT, the binding signal is -0.817 z-score in the experiment with RELARELA (p65 homodimer); -1.69 z-score with p50p50 homodimer; -0.717 z-score in the experiment with p52p52 homodimer; -0.865 z-score in experiment [1]; -0.828 z-score in experiment [2]; -0.795 z-score with RELB subunit;p50 subunit. The binding signal is -0.656 z-score with RELB subunit;p52 subunit, -1.21 z-score in experiment [3] and -0.705 z-score in [4].

As for GAAAGACCCCC, the binding signal with RELARELA (p65 homodimer) was -0.269 z-score; with p50p50 homodimer, 0.985 z-score; in the experiment with p52p52 homodimer, 0.754 z-score; in [1], 1.12 z-score; in experiment [2] it was 1.17 z-score; with RELB subunit;p50 subunit, 0.92 z-score. Further, the binding signal with RELB subunit;p52 subunit was 1.03 z-score; in experiment [3], 0.485 z-score; in experiment [4], 0.846 z-score.

As to CAGTGAACCCC, the binding signal in the experiment with RELARELA (p65 homodimer) was -0.0364 z-score; with p50p50 homodimer it was -0.483 z-score; in the experiment with p52p52 homodimer, -0.201 z-score; in experiment [1], -0.227 z-score; in experiment [2] it was -0.346 z-score; in the experiment with RELB subunit;p50 subunit it was -0.298 z-score. Further, the binding signal in the experiment with RELB subunit;p52 subunit was -0.205 z-score; in [3], -0.189 z-score; in [4], -0.119 z-score.

For CGATGCTCCCC, the binding signal in the experiment with RELARELA (p65 homodimer) is 0.0266 z-score; with p50p50 homodimer it was -0.0437 z-score; with p52p52 homodimer, -0.125 z-score; in experiment [1], -0.0461 z-score; in experiment [2] it was -0.196 z-score; with RELB subunit;p50 subunit it was 0.111 z-score. In addition, the binding signal was 0.0431 z-score in the experiment with RELB subunit;p52 subunit, 0.0174 z-score in experiment [3] and -0.273 z-score in experiment [4].

In the case of GAGTTCTTCCT, the binding signal was -0.0672 z-score with RELARELA (p65 homodimer); -1.52 z-score with p50p50 homodimer; -0.678 z-score with p52p52 homodimer; -0.535 z-score in experiment [1]; -0.734 z-score in experiment [2]; -0.845 z-score in the experiment with RELB subunit;p50 subunit. Besides, the binding signal with RELB subunit;p52 subunit is -0.72 z-score; in experiment [3] it was -0.764 z-score; in experiment [4], -0.548 z-score.

Consider GAAGGTCTCCT, for which the binding signal was -0.533 z-score with RELARELA (p65 homodimer); -2.58 z-score in the experiment with p50p50 homodimer; -0.69 z-score with p52p52 homodimer; -0.982 z-score in experiment [1]; -0.897 z-score in [2]; -1.22 z-score with RELB subunit;p50 subunit. Moreover, the binding signal was -1.02 z-score in the experiment with RELB subunit;p52 subunit, -1.58 z-score in experiment [3] and -0.76 z-score in experiment [4].

Consider GGAGTCGTCCT, for which the binding signal with RELARELA (p65 homodimer) was -0.136 z-score; with p50p50 homodimer, -1.28 z-score; with p52p52 homodimer, -0.582 z-score; in experiment [1] it was -0.993 z-score; in experiment [2] it was -0.875 z-score; in the experiment with RELB subunit;p50 subunit, -1.03 z-score. Also, the binding signal is -0.714 z-score with RELB subunit;p52 subunit, -1.4 z-score in experiment [3] and -0.812 z-score in experiment [4].

CAGAAGTCCCT: the binding signal in the experiment with RELARELA (p65 homodimer) was determined as 0.471 z-score; with p50p50 homodimer, 1.51 z-score; with p52p52 homodimer, 1.62 z-score; in experiment [1], 1.88 z-score; in [2], 1.35 z-score; with RELB subunit;p50 subunit, 2.02 z-score. Moreover, the binding signal in the experiment with RELB subunit;p52 subunit is 1.86 z-score; in experiment [3], 1.39 z-score; in experiment [4], 0.987 z-score.

Take AGGGAGTTCCT: the binding signal came to 0.744 z-score in the experiment with RELARELA (p65 homodimer); 0.856 z-score in the experiment with p50p50 homodimer; 1.12 z-score in the experiment with p52p52 homodimer; 0.667 z-score in experiment [1]; 0.798 z-score in [2]; 0.721 z-score in the experiment with RELB subunit;p50 subunit. The values for the binding signal (with RELB subunit;p52 subunit; in [3]; in [4]) were 0.659 z-score, 0.315 z-score and 0.64 z-score, respectively.

AAATGCCCCCC: the binding signal in the experiment with RELARELA (p65 homodimer) turned out to be 0.508 z-score; in the experiment with p50p50 homodimer, 1.24 z-score; with p52p52 homodimer, 0.957 z-score; in [1], 1.43 z-score; in [2], 1.32 z-score; in the experiment with RELB subunit;p50 subunit, 1.4 z-score. Also, the binding signal was 1.57 z-score with RELB subunit;p52 subunit, 1.28 z-score in [3] and 0.954 z-score in experiment [4].

With GAGTAGTCCCT, the binding signal turned out to be 0.344 z-score with RELARELA (p65 homodimer); 1.35 z-score with p50p50 homodimer; 1.21 z-score with p52p52 homodimer; 0.997 z-score in experiment [1]; 0.922 z-score in experiment [2]; 1.12 z-score with RELB subunit;p50 subunit. For the same sequence, the binding signal is 1.06 z-score with RELB subunit;p52 subunit, 0.633 z-score in experiment [3] and 0.66 z-score in [4].

In the case of GAATTAGTCCT, the binding signal was 0.155 z-score with RELARELA (p65 homodimer); -1.6 z-score in the experiment with p50p50 homodimer; -0.565 z-score in the experiment with p52p52 homodimer; -0.821 z-score in [1]; -0.862 z-score in experiment [2]; -0.954 z-score with RELB subunit;p50 subunit. Also, the binding signal with RELB subunit;p52 subunit is -0.767 z-score; in experiment [3] it was -0.711 z-score; in [4] it was -0.848 z-score.

Turning to GGGAACCCCCC, the binding signal with RELARELA (p65 homodimer) was 2.47 z-score; with p50p50 homodimer, 1.16 z-score; in the experiment with p52p52 homodimer, 3.03 z-score; in experiment [1] it was 2.69 z-score; in experiment [2] it was 2.78 z-score; with RELB subunit;p50 subunit it was 2.09 z-score. Besides, the binding signal in the experiment with RELB subunit;p52 subunit was 2.68 z-score; in experiment [3] it was 2.19 z-score; in experiment [4], 2.96 z-score.
